Among the data in PubChem BioAssay (NCI) are growth inhibition values, retold here.

The nature of assay [1]: NCI Yeast Anticancer Drug Screen. Data for the rad50 strain (AID 155).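 Note: 0% = growth of vehicle-only cultures of the same strain.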 The settings on record: S. cerevisiae rad50 strain growth inhibition; at 50.0 µM; active compounds read high. The gist of the method:
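Compounds were tested on a yeast strain with an engineered DNA damage repair alteration; the reported value is growth inhibition normalised to vehicle treatment.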

Assay [2] is described as follows: NCI Yeast Anticancer Drug Screen. Data for the mec2-1 strain (AID 157). The following applies: S. cerevisiae mec2-1 strain, at 50.0 µM, active compounds read high. The gist of the method:
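mec2-1 yeast strain, carrying an alteration in DNA damage repair or cell cycle control, was exposed to compounds; growth inhibition was measured relative to vehicle-treated controls.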

A short description of assay [3]: NCI Yeast Anticancer Drug Screen. Data for the sgs1 mgt1 strain (AID 161).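 Note: 0% = growth of cultures given vehicle only.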 The settings on record: S. cerevisiae sgs1 mgt1 strain, at 50.0 µM, active compounds read high. The gist of the method: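 This yeast growth screen uses a strain with defined DNA-repair lesions; compound-treated growth is compared with vehicle-treated growth.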
Assay [4] can be described thus: NCI Yeast Anticancer Drug Screen. Data for the cln2 rad14 strain (AID 165).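 Note: 0% = growth equal to vehicle treated cultures.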 The settings on record: S. cerevisiae cln2 rad14 strain, at 50.0 µM, active compounds read high. The gist of the method:
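Yeast carrying cln2 and rad14 alterations (cell cycle control and DNA damage repair) were exposed to compounds. Growth inhibition was measured against vehicle-treated controls.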

A short description of assay [5]: NCI Yeast Anticancer Drug Screen. Data for the bub3 strain (AID 167). The settings on record: S. cerevisiae bub3 mutant strain, at 50.0 µM, active compounds read high. The gist of the method:
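Growth of a checkpoint-deficient yeast mutant is measured after compound exposure. Values represent inhibition relative to vehicle.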

A short description of assay [6]: NCI Yeast Anticancer Drug Screen. Data for the mlh1 rad18 strain (AID 175). The settings on record: S. cerevisiae mlh1 rad18 strain growth inhibition; at 50.0 µM; active compounds read high. The method in brief:
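Growth inhibition of the yeast strain was measured after compound exposure and expressed relative to vehicle-treated controls. The strain carries defined defects in DNA damage repair.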

Molecules are shown by their SMILES. About 79,000 compounds went through this panel and 15% of them were active in at least one assay; those are over-represented in the sample as a whole. A number with no mark means an inactive call. The source made the active and inactive calls. Cut-off read from the data, not from the text of the source: active = growth inhibition above about 70%; inactive = the rest.

`C=C1C(=O)OC2/C=C(\C)C(=O)CC3OC(C)(C)OC3(C)CC(OC(=O)/C(C)=C/C)C12` (stereo not given): the growth inhibition is 15.4% in assay [1]; -14% in assay [2]; 16.6% in assay [3]; 9.6% in assay [4]; -16.2% in assay [5]; -30.6% in assay [6].

With `CN(C)C(=S)Oc1ccc([N+](=O)[O-])cc1Cl`, the growth inhibition in assay [1] is 17.9%; in assay [2] it was 6.95%; in assay [3], 4.95%; in assay [4], 19.4%; in assay [5] it was -3.3%; in assay [6] it was 29.3%.

Turning to `CC(C)(C)C1CCC(C2CC(C(C)(C)C)CCC2=O)CC1` (stereo not given), the growth inhibition in assay [1] was 2.75%; in assay [2], -8%; in assay [3], 1.65%; in assay [4], 5.15%; in assay [5] it was 5.7%; in assay [6], 27.8%.

In the case of `O=CNCO`, the growth inhibition in assay [1] is 19.6%; in assay [2], 14.2%; in assay [3] it was 22.6%; in assay [4], 18.9%; in assay [5] it was 8.5%; in assay [6], 19.1%.

Regarding `O=C(Nc1ccc(C(=O)O)cc1)OCc1ccccc1`, the growth inhibition in assay [1] was 1.65%; in assay [2], 8.75%; in assay [3], 15.5%; in assay [4], -36%; in assay [5] it was 2.5%; in assay [6], -7.7%.

Regarding `NC(Cc1ccc(S(=O)(=O)O)cc1)C(=O)NC(CCCCNC(=O)NCCCCC(NC(=O)C(N)Cc1ccc(S(=O)(=O)O)cc1)C(=O)NC(Cc1ccc(S(=O)(=O)O)cc1)C(=O)O)C(=O)NC(Cc1ccc(S(=O)(=O)O)cc1)C(=O)O` (stereo not given), the growth inhibition in assay [1] is -11.7%; in assay [2], -3.8%; in assay [3], 8.45%; in assay [4] it was -8.65%; in assay [5] it was 22.6%; in assay [6], 14.2%.

As for `Nc1ncnc2c1ccn2C1OC2COP(=O)(O)OC2C1O` (stereo not given), the growth inhibition in assay [1] was -12.6%; in assay [2], -31.4%; in assay [3], -7.1%; in assay [4], 8.45%; in assay [5], -18.3%; in assay [6], -15.1%.

With `COc1cc(O)c(C(C)c2ccccc2)cc1N=NC(N)=O` (stereo not given), the growth inhibition in assay [1] is 17.1%; in assay [2], 16.4%; in assay [3], 19.3%; in assay [4] it was 32.8%; in assay [5], 43.4%; in assay [6], 45.5%.

`Cc1cc(C(=O)NN)no1`: the growth inhibition in assay [1] was -4.75%; in assay [2], -4.4%; in assay [3] it was -3.9%; in assay [4], -10.4%; in assay [5] it was -7.15%; in assay [6], -8.15%.

Consider `CCCC(C)(C)COC(=O)Cc1ccccc1`, for which the growth inhibition was 40.3% in assay [1]; 42% in assay [2]; 55.9% in assay [3]; 23.8% in assay [4]; 23.6% in assay [5]; 46.2% in assay [6].

With `CC(C)(C)c1ccc(C(C)(C)C)c(=O)[nH]1`, the growth inhibition in assay [1] was -32.1%; in assay [2] it was -19.1%; in assay [3], -12.3%; in assay [4] it was -41.5%; in assay [5], -6.1%; in assay [6], 5.65%.

Regarding `COc1cc2nc(Sc3c([N+](=O)[O-])ncn3C)[nH]c2cc1OC`, the growth inhibition is -41.6% in assay [1]; -33.3% in assay [2]; -30% in assay [3]; -23% in assay [4]; -43.5% in assay [5]; -46% in assay [6].

With `CCc1cccc(CC)c1N1C(=O)C2C(C1=O)C1(Cl)C(Cl)=C(Cl)C2(Cl)C1(Cl)Cl` (stereo not given), the growth inhibition in assay [1] was 37.4%; in assay [2] it was 50.6%; in assay [3] it was 65.4%; in assay [4], 74.2% (active); in assay [5], 61%; in assay [6], 87.6% (active).

`CCC(CCC(C)C1CCC2C3CC=C4CC(OC(=O)Nc5ccccc5)CCC4(C)C3CCC12C)C(C)C` (stereo not given): the growth inhibition was -23.4% in assay [1]; -28.1% in assay [2]; -15.9% in assay [3]; -38.5% in assay [4]; -1.5% in assay [5]; -26.4% in assay [6].

With `OC(C1CCCCC1)(C1CCC2(CCCCC2)CC1)C1CCCC2CCCCC21` (stereo not given), the growth inhibition was 29.9% in assay [1]; 5% in assay [2]; 30.9% in assay [3]; 21.5% in assay [4]; 1.35% in assay [5]; 20.1% in assay [6].

For the compound `O=C(O)CNc1ncnc2[nH]ncc12`, the growth inhibition in assay [1] was 7%; in assay [2], -25.1%; in assay [3] it was 2.85%; in assay [4], 3.8%; in assay [5], -8.1%; in assay [6] it was 6%.

Regarding `Cn1cnc([N+](=O)[O-])c1Sc1nccn1-c1ccccc1`, the growth inhibition in assay [1] is -10.8%; in assay [2], -7.1%; in assay [3] it was -7.8%; in assay [4], 22.2%; in assay [5] it was 0.75%; in assay [6] it was -2.85%.

In the case of `C/C(=N/N(C=O)C[n+]1ccccc1)C(CN(CC(C)C)CC(C)C)C(=O)Nc1ccc(C)cc1C` (stereo not given), the growth inhibition in assay [1] was -10.4%; in assay [2] it was 40%; in assay [3] it was -14.5%; in assay [4], 31.5%; in assay [5], 19.9%; in assay [6], 19.9%.

With `CN1C=CC(=Cc2ccccc2)C=C1`, the growth inhibition is 3.3% in assay [1]; 5.85% in assay [2]; -6.45% in assay [3]; -25% in assay [4]; -10.8% in assay [5]; 1.4% in assay [6].

As to `COC(=O)C1O[C@H]1c1cccc[n+]1[O-]` (mixture of isomers), the growth inhibition in assay [1] is -0.3%; in assay [2] it was -3.15%; in assay [3] it was 5.7%; in assay [4], 11.8%; in assay [5] it was -8.2%; in assay [6], -0.9%.
